A1 inh: inhibitors of the anti-apoptotic protein A1, read as caspase activation; MEF A1-2A-BIM cells, Caspase-Glo 3/7 luminescence, 3 h; percent of clofoctol response, vehicle zero; caspase activation, % (test concentration not listed); hit rate 0.066% among 330,000;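 active = over half of replicate activation scores above 10%, or exactly half above 10 with the replicate mean above 10; inconclusive = replicate mean below 10 yet half the replicates above 10; inactive = over half of replicates below 10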
GSIS activator: primary screen for activators of insulin secretion dependent on glucose, INS-1E cells, GLuc reporter luminescence | hit rate 0.61% among 370,000 | INS-1E GLuc reporter insulin secretion, 2-3 h | activation, % at 16.6 µM | AID 743287;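 active = lowest replicate activation of at least 40%, so every replicate reaches that level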;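 note: 0% = median of neutral control wells and 100% = median of IBMX positive control wells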
Vif imaging: inhibitors of HIV Vif; inhibition, % at 7.49 µM; hit rate 0.35% among 340,000; AID 602346; HEK293T cells, Vif self-association by quenched fluorescence, imaging, 24 h; in the data active = inhibition above about 50%, passing the limit was not always enough; inconclusive = no clear call, values can overlap the other calls; inactive = below about 31%
dFosB act: activators of mouse delta FosB homodimer | P13346 | purified delta FosB, TAMRA-CDK5 oligo fluorescence polarization; percent of positive-control signal above neutral wells | activation, % at 25 µM | hit rate 0.99% among 340,000;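 active = mean activation above about 17%, with every replicate also reaching it, limit read from the data, passing the limit was not always enough; inconclusive = only one of the two conditions met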
Target sequence (P13346 whole entry, looked up): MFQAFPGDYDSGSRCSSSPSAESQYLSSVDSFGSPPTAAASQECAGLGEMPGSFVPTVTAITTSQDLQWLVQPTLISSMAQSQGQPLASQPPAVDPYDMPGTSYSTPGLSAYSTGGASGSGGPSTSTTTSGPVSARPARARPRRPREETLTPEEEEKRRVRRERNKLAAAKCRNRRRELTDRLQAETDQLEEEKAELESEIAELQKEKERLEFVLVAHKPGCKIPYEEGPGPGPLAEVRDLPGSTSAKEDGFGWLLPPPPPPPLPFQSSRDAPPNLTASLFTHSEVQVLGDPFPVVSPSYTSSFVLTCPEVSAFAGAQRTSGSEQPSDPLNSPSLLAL
Neddylation inh: blocks human cullin neddylation; P61081+Q13564; TR-FRET cullin neddylation, biochemical; inhibition, % at 25 µM; hit rate 0.58% among 360,000; in the data active = inhibition above about 36%
* hit, by the source's call; ? = inconclusive; / = no result shown; ! = not active in a repeat. This is a sample that favours compounds with a hit; in the whole collection about 1.9% have one here.

SMILES	A1 inh	GSIS activator	Vif imaging	dFosB act	Neddylation inh
C[C@H](CO)N1C[C@H](C)[C@@H](CN(C)Cc2ccccc2)Oc2ccc(NC(=O)Nc3ccc(F)cc3)cc2C1=O	/	-10.9	/	/	/
COc1ccc2[nH]c(=O)c(-c3nnn(-c4ccc(Cl)nc4)n3)cc2c1	1.0	/	6.5	2.2	32.2*
CSc1ccc(/C=N/N(C)S(=O)(=O)c2ccc(C)cc2)cc1	?	121.3*	-7.0	-9.3	-17.6
COc1cccc(-c2nc(NCc3ccccc3)c3ccccc3n2)c1O	-0.3	10.2	-8.9	-6.5	0.9
C[C@@H]1CN(C)C(=O)c2cccnc2O[C@H]1CN(C)C	/	6.8	/	/	/
CC(=O)c1ccc(-c2ccccc2C2=CC(=O)CC(C)(C)C2=O)cc1	/	-20.5	/	/	/
CC(C)C#Cc1cnc2c(c1)C(=O)N([C@@H](C)CO)C[C@H](C)[C@@H](CN(C)Cc1ccccc1F)O2	/	-21.2	/	/	/
CC(C)NC(=O)N(C)C[C@H]1Oc2ccccc2CC(=O)N(C)C[C@@H]1C	/	5.2	/	/	/
COc1ccccc1NS(=O)(=O)c1cccc(C(=O)N/N=C/c2c(CO)cnc(C)c2O)c1	-0.6	0.8	-11.8	-17.9	40.8*
O=C(C[C@@H]1C=C[C@H](NC(=O)Nc2ccc(F)cc2)[C@H](CO)O1)NCCN1CCCC1	/	3.7	/	/	/
COC(=O)C1=C(C)N(Cc2ccc(C(F)(F)F)cc2)C(=NCc2ccccc2C(F)(F)F)NC1c1cccc(Cl)c1 (stereo not drawn)	/	241.7*	/	/	/
Cc1ccccc1NC(=O)c1ccc(OCc2c(C)noc2C)cc1	0.5	27.8	-5.3	1.0	-16.9
Cc1ccc(NC(=O)c2ccccc2-c2ccccc2C(=O)O)cc1C	0.1	44.6*	17.2	1.6	1.4
CO[C@@H]1CN(C)C(=O)c2ccc(NC(C)=O)cc2OC[C@@H](C)N(C(=O)c2ccncc2)C[C@@H]1C	/	-0.6	/	/	/
CO/N=C/C(C#N)=C/c1ccc(OC)c(OC)c1	1.7	59.6*	3.4	-13.9	-24.1
C[C@@H]1CCCCO[C@@H](CN(C)Cc2ccc(C(=O)O)cc2)[C@H](C)CN([C@H](C)CO)C(=O)c2cc(N(C)C)ccc2O1	/	-2.1	/	/	/
Cc1c(C(=O)NCC2CCCO2)oc2ccc3c(c12)C(=O)CC(C)(C)O3 (stereo not drawn)	0.3	29.0	/	-9.3	37.4*
COc1cc(OC)c(C(=O)Nc2cccnc2)cc1OC	0.2	31.0	-0.6	3.7	6.7
O=c1c(-c2ccco2)nc2ccccc2n1C(c1ccccn1)c1nc2ccccc2[nH]1 (stereo not drawn)	/	-9.0	/	/	7.7
C#CCOCCOCCOCCNc1nc(N2CCN(C(=O)[C@H](Cc3cc4ccccc4[nH]3)n3cc([C@@H](N)C(C)CC)nn3)CC2)nc(N2CCN(C(=O)[C@H](Cc3cc4ccccc4[nH]3)n3cc([C@@H](N)Cc4ccc(O)cc4)nn3)CC2)n1 (stereo partly drawn)	-0.5	/	/	/	/
COc1ccc2nc3cc(Cl)ccc3c(Nc3cc(C(C)C)c(O)cc3C)c2c1	-0.6	-31.9	-10.1	89.1*	-6.9
CCOC(=O)C1=C(C)NC(C)=C(C(=O)OCC)C1C	-1.3	-23.3	18.9	-3.4	47.2*
N#Cc1cccc(-c2ccc(C3[C@H]4CNC[C@@H]3N4Cc3cc(-c4ccccc4)on3)cc2)c1 (stereo partly drawn)	/	72.3*!	/	/	/
COc1cc(OC)c2c(-c3ccccc3)cc(C3CCCCC3)nc2c1	/	42.4*	/	-10.3	/
Cc1cc(=O)oc2cc(OCC(=O)NC3(C#N)CCCCC3)ccc12	/	16.1	/	/	/
SMILES	A1 inh	GSIS activator	Vif imaging	dFosB act	Neddylation inh
Cc1ccc(C(=O)NCC(c2ccc(F)cc2)N2CCOCC2)cc1 (stereo not drawn)	0.0	7.7	7.9	0.9	2.6
CO[C@H]1CN(C)C(=O)c2cc(NS(C)(=O)=O)ccc2OC[C@H](C)N(C(=O)CC2CC2)C[C@@H]1C	/	7.6	/	/	/
O=C(CCN1C(=O)/C(=C\c2ccc(F)cc2)SC1=S)Nc1ccc(O)cc1	0.7	3.6	-8.2	32.3*	-18.1
CCOc1ccccc1-n1nnnc1SCC(=O)N1CCCC1=O	0.6	51.2*	-3.2	-8.9	1.8
COc1ccc(C)c(-n2c(=O)n(Cc3ccccc3)c(=O)c3[nH]cnc32)c1	0.0	62.9*	-0.3	/	9.0
COc1ccc(NC(=O)CCC(=O)N/N=C/c2cn(C)nc2C)cc1	-0.5	-8.2	53.9*	-9.1	-6.0
C[C@@H]1CCCCO[C@H](CN(C)CC2CCCCC2)[C@@H](C)CN([C@H](C)CO)C(=O)c2cc(NC(=O)C3CCCCC3)ccc2O1	/	-1.1	/	/	/
C/C=C/c1ccc([C@@H]2[C@H](CO)N(Cc3ccccn3)[C@H]2CNC(C)=O)cc1	/	3.9	/	/	/
Cc1ccc(S(=O)(=O)N(C)C[C@@H]2OCCCC[C@H](C)Oc3ccc(NS(C)(=O)=O)cc3C(=O)N([C@H](C)CO)C[C@H]2C)cc1	/	1.5	/	/	/
C[C@@H]1CN([C@@H](C)CO)C(=O)c2cccc(NC(=O)C3CC3)c2O[C@H]1CN(C)C(=O)Nc1ccc(C(F)(F)F)cc1	/	4.7	/	/	/
C/C=C/c1ccc(C2[C@H]3CNC[C@@H]2N3Cc2cc(-c3ccccc3)on2)cc1 (stereo partly drawn)	/	71.6*!	/	/	/
O=C(Cc1ccc(F)cc1)Nc1nc(-c2ccc(F)c(F)c2)cs1	1.2	-2.5	-4.0	-3.7	-6.3
C[C@@H]1CCCCO[C@@H](CN(C)S(=O)(=O)c2cn(C)cn2)[C@@H](C)CN([C@@H](C)CO)C(=O)c2cc(NS(=O)(=O)c3cn(C)cn3)ccc2O1	/	20.5	/	/	/
Cc1cccn2c(=O)c(C=Nc3ccc(Cl)cc3)c(NCCO)nc12	0.0	13.7	9.2	-11.2	34.5
CCn1cc(CN2CCCC(C(=O)Nc3cccc(-c4cc5ccccc5[nH]4)c3)C2)c(C)n1 (stereo not drawn)	-0.4	-39.2	53.2*	-5.7	7.4
CC1(C)CC(=O)C=C(c2ccccc2-c2ccc(S(C)(=O)=O)cc2)C1=O	/	48.7*	/	/	-4.9
Cc1cccc(N=C2NC(=O)/C(=C/c3cccnc3)S2)c1	-0.1	45.1*	0.8	-4.0	-20.3
CCCCn1c(NC(=O)c2ccccc2)c(C#N)c2nc3ccccc3nc21	/	/	51.8*	-14.8	37.8
COc1ccccc1N=c1oc2cc(O)ccc2cc1C(=O)NCC1CCCO1 (stereo not drawn)	-0.8	/	-1.0	-11.2	/
O=C1c2ccccc2NC(c2ccc(O)c(O)c2)N1c1ccccc1Cl (stereo not drawn)	0.5	-6.2	8.8	4.2	50.0*
COc1ccc(OC)c(CNC(=O)C2CCCN(S(=O)(=O)N3CCC(C)CC3)C2)c1 (stereo not drawn)	1.1	0.3	-2.0	-2.8	-7.0
O=C(O)CSc1nnc(Cc2ccccc2)n1Cc1ccccc1	1.1	56.6*	-2.8	0.9	0.4
N#Cc1c(-c2ccncc2)cc(-c2ccc(F)cc2)nc1N	-0.4	49.4*	-10.0	12.8	/
CN(C)CCn1c(SCc2ccccc2C#N)nc2c(sc3ccccc32)c1=O	0.3	-4.9	-7.8	-9.5	46.4*
O=C1/C(=C/c2cccc(F)c2)CSc2sccc21	-0.2	42.6*	9.8	-7.2	-23.9
SMILES	A1 inh	GSIS activator	Vif imaging	dFosB act	Neddylation inh
Cc1cc(Nc2ccccc2C(=O)O)n2ncnc2n1	/	7.1	-5.1	/	40.2*
CC(C)c1ccc(NC2CCCN(C(=O)c3cccnc3)C2)cc1 (stereo not drawn)	-0.1	75.5*	6.9	1.5	-2.1
Cc1cccc(-c2nnn(Cc3nnc(NC(=O)c4ccccc4)s3)n2)c1	0.7	/	72.7*	-2.5	-107.6
COc1cccc(C#Cc2ccc([C@@H]3[C@H](CO)N4C(=O)CN(C(=O)C5CC5)C[C@@H]34)cc2)c1	/	-14.3	/	/	/
Cc1cccc(-c2ccccc2[C@H]2[C@@H](C#N)N(c3ncc(-c4ccccc4)s3)[C@@H]2CO)c1	/	1.6	/	/	/
CC1(C(=O)NS(=O)(=O)c2cccc(OC(F)F)c2)CCN1C(=O)c1ccco1 (stereo not drawn)	/	9.1	58.5*	/	-2.9
